Laboratory results reported in PubChem BioAssay.
Inconclusive results are not listed. For part of these data: Potency and affinity values are given separately. Activity calls are given as the source filed them. Cut-off read from the data, not from the text of the source: active = fluorescence slope change above about 50%; inconclusive = mostly about 31% to 49%; inactive = weaker than that.

Legend:
[1] = biological target: ATP-dependent translocase ABCB1 (Homo sapiens) (UniProt P08183); test: P-glycoprotein substrate transport blockade – cell-based (AID 377); details: MDR1-expressing cells, fluorescent substrate accumulation slope; stronger effect = higher value; concentration not given here
ATP-dependent translocase ABCB1 (Homo sapiens), sequence (P08183 whole entry, looked up): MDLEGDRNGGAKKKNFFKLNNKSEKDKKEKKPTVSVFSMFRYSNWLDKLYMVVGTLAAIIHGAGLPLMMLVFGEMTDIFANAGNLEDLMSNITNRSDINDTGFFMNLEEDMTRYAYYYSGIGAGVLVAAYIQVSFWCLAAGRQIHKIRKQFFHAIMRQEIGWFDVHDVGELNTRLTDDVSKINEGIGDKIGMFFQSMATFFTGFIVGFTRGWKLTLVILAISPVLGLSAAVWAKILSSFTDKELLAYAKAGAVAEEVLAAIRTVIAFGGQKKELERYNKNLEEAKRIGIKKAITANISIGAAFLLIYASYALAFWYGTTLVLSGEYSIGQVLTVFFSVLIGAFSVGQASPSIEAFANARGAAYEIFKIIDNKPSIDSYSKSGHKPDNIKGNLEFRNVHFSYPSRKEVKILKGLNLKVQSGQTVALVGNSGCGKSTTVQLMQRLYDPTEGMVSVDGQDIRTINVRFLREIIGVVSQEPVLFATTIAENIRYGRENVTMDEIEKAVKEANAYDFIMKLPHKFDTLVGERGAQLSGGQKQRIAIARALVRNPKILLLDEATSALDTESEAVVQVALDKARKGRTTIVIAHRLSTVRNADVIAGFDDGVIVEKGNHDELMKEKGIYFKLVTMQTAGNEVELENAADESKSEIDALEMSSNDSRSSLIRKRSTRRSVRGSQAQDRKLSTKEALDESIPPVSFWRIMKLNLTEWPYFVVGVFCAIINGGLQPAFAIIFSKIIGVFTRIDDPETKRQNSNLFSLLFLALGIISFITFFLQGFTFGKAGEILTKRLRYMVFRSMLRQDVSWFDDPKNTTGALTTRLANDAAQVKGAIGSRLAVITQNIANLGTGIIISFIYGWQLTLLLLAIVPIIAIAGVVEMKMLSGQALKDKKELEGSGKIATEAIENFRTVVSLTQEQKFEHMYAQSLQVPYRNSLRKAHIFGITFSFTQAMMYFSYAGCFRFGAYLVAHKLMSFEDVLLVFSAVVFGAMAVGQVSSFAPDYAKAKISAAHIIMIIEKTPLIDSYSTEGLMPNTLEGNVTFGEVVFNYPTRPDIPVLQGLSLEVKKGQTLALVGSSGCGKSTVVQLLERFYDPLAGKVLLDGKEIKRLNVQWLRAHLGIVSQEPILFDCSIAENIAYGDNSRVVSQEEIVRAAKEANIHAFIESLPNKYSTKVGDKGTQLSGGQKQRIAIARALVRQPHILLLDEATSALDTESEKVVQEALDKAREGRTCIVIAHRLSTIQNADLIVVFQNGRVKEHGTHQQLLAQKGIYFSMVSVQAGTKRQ

[2] = blockers of polyQ-driven CASP3 activation – cell-based (AID 1583); details: polyglutamine-induced caspase-3 activation, cell assay; stronger effect = higher value;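 tested at 10 µM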
[3] = yeast 75Q aggregation reduction – 75Q-TubU reporter (AID 1593); details: Yeast 75Q polyglutamine aggregation reporter
[4] = restoration of touch response, mutant HTT neurons – whole organism, C. elegans mechanosensory neurons, N-terminal huntingtin (AID 1599); details: C. elegans polyQ-huntingtin mechanosensory neurons, stronger effect = higher value
[5] = blockers of cytochrome c efflux from mitochondria – biochemical, purified mitochondria (AID 1603); details: stronger effect = lower value;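 note: mouse liver mitochondria challenged with calcium chloride; signal normalized to the plate average as 100%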
[6] = polyglutamine aggregate formation blockers (AID 1604); details: polyglutamine-induced protein aggregation inhibition assay; stronger effect = higher value; tested at 2.5 µM

SMILES	fluorescence slope change [1]	inhibition [2] [%]	score [3]	rescue above control [4]	cytochrome c release ratio [5]	inhibition of aggregation [6] [%]
NC(N)=NCCN1CCCCCCC1	125% (active)	22.4	1.49	-4.52	1.17	35.2
CC(=O)NO	25.2% (inactive)	31.8	1.13	-5.59	0.77	58.3
CC1=CC(=O)c2ccccc2C1=O	81.2% (active)	56.7	-0.01	-12.4	1.17	53.5
Cn1c(=O)c2c(ncn2CCO)n(C)c1=O	50.2% (active)	-0.98	1.29	-7.41	1.08	56.7
CCCOc1ccccc1-c1nc2n[nH]nc2c(=O)[nH]1	11.9% (inactive)	-7.12	0.63	1.11	0.54	18.4
CN1CCOC(c2ccccc2)c2ccccc2C1 (centres undefined)	5.9% (inactive)	4.24	1.08	-6.88	0.83	74.7
CN1CCC[C@@H]1CCO[C@](C)(c1ccccc1)c1ccc(Cl)cc1	188% (active)	2.42	1.25	0	1.13	76.2
CCN(CC)CCNC(=O)c1cc(S(C)(=O)=O)ccc1OC	144% (active)	6.97	1.47	10	5.94	79.2
NS(=O)(=O)c1cc2c(cc1Cl)NC(C(Cl)Cl)NS2(=O)=O (centres undefined)	24.8% (inactive)	12.2	1.03	12.5	1.13	79.6
O=C(O)CCC(=O)c1ccc(-c2ccccc2)cc1	81% (active)	1.96	-0.44	4.61	1	18.2
CCCCN(CCCC)CCCOC(=O)c1ccc(N)cc1	85.2% (active)	5.65	1.13	-6.3	0.76	39.2
CN1CCC(=C2c3ccccc3CC(=O)c3sccc32)CC1	20.2% (inactive)	9.78	1.65	1.84	1.14	57.6
C#CCN(C)Cc1ccccc1	71.9% (active)	17	1.16	30.7	1.06	0
O=C(OCC(O)CO)c1ccccc1Nc1ccnc2cc(Cl)ccc12 (centres undefined)	88.6% (active)	18.5	1.22	-8.14	1.02	23.8
OCC(O)CN1CCN(c2ccccc2)CC1 (centres undefined)	54.1% (active)	9.99	1.44	10.9	0.72	68.2
Cc1ccnc(NS(=O)(=O)c2ccc(N)cc2)n1	18.7% (inactive)	3.68	0.98	11.1	0.88	38
c1ccc(CN(CC2=NCCN2)c2ccccc2)cc1	118% (active)	9.99	1.33	-13.1	1.08	71.4
Cc1cc(C(C)(C)C)cc(C)c1CC1=NCCN1	26.6% (inactive)	23.6	1.63	-3.36	1.05	63.4
O=C(O)c1ccccc1C(=O)Nc1ccc(S(=O)(=O)Nc2nccs2)cc1	52.9% (active)	-4.35	1.11	-3.35	0.81	12.9
COc1c2occc2c(OC)c2c(=O)cc(C)oc12	54.2% (active)	3.52	0.76	0	1.14	63.2
CCCCC(CC)CN1CN(CC(CC)CCCC)CC(C)(N)C1 (centres undefined)	61.9% (active)	22.5	0.11	0	0.41	1.83
Cc1cccc(C)c1OCC(C)N (centres undefined)	24.1% (inactive)	-1.28	1.39	0.83	0.86	45.1
O=NN(CCCl)C(=O)NCCCl	11.5% (inactive)	-31.5	0.3	5.39	0.91	72.2
CCn1cc(C(=O)O)c(=O)c2cc(F)c(N3CCNCC3)nc21	3.6% (inactive)	-8.5	1.5	0.62	0.92	-1.85
C[N+](C)(C)CCOC(N)=O	12.8% (inactive)	19.3	1.38	2.63	0.77	60.9

SMILES	fluorescence slope change [1]	inhibition [2] [%]	score [3]	rescue above control [4]	cytochrome c release ratio [5]	inhibition of aggregation [6] [%]
C=CCc1ccccc1OCC(O)CNC(C)C (centres undefined)	80.3% (active)	3.86	1.39	6.88	1.44	14.3
CO[C@]12C[C@@H](COC(=O)c3cncc(Br)c3)CN(C)[C@@H]1Cc1cn(C)c3cccc2c13	159% (active)	2.79	0.99	12.5	0.85	65.4
CC(=O)OCC1=C(C(=O)O)N2C(=O)[C@@H](NC(=O)Cc3cccs3)[C@H]2SC1	2.1% (inactive)	11.1	1.29	-1.7	0.78	-17.5
Nc1ccc(S(=O)(=O)Nc2ccccn2)cc1	12.6% (inactive)	-3.18	1.17	5.7	0.88	24.2
CCn1cc(C(=O)O)c(=O)c2cnc(N3CCCC3)nc21	55.2% (active)	-13.1	0.98	7.28	1.33	85.9
Nc1cc(-c2ccncc2)c[nH]c1=O	8.3% (inactive)	-0.86	1.14	4.19	0.91	17.8
CCN(CC)CCOC(=O)C(Cc1cccc2ccccc12)CC1CCCO1 (centres undefined)	91.9% (active)	-17.5	1.25	1.39	1.11	22.2
CN(C)CCOC(=O)COc1ccc(Cl)cc1	-15.2% (inactive)	6.84	1.08	-6.72	0.96	83.1
COc1ccc(NS(=O)(=O)c2ccc(N)cc2)nn1	-40.8% (inactive)	24	1.56	12.3	0.95	-3.03
CC(CN(C)C)CN1c2ccccc2CCc2ccccc21 (centres undefined)	61.2% (active)	11.6	1.5	-11.6	0.94	23.8
CC(=O)OCC1=C(C(=O)O)N2C(=O)[C@@H](NC(=O)CSc3ccncc3)[C@H]2SC1	13.4% (inactive)	-8.64	1.04	-6.1	1.02	71.9
COCCc1ccc(OCC(O)CNC(C)C)cc1 (centres undefined)	51% (active)	9.55	0.98	-6.09	0.97	69.7
CN1CCN(CCCN2c3ccccc3Sc3ccc(Cl)cc32)CC1	65.3% (active)	88.9	1.36	0	2.91	74.6
CC1CCC(NC(=O)N(CCCl)N=O)CC1 (centres undefined)	10.9% (inactive)	13.6	0.02	-12.6	1.01	26.4
CC(C)COCC(CN(Cc1ccccc1)c1ccccc1)N1CCCC1 (centres undefined)	131% (active)	7.56	1.17	1.23	0.32	23.6
CC(Cc1cccc(C(F)(F)F)c1)NCCOC(=O)c1ccccc1 (centres undefined)	69.3% (active)	15	1.42	0	1.02	40.9
COc1ccccc1OCC(O)CO (centres undefined)	12.6% (inactive)	-27.7	0.87	-10.8	1.15	58.9
CCN(CC)CCNC(=O)c1cc(Cl)c(N)cc1OC	27.9% (inactive)	-5.58	1.42	-6.22	1.15	25.8
NS(=O)(=O)c1cc(C(=O)O)c(NCc2ccco2)cc1Cl	19.9% (inactive)	10.9	1.37	-8.35	0.82	3.24
CS(=O)(=O)Nc1ccc([N+](=O)[O-])cc1Oc1ccccc1	50.2% (active)	6.83	0.85	3.29	3.47	42.5
Cc1c(NC(=O)c2cccnc2)c(=O)n(-c2ccccc2)n1C	25.2% (inactive)	13.7	1.39	-0.65	0.9	85.9
NCCCC[C@H](N[C@@H](CCc1ccccc1)C(=O)O)C(=O)N1CCC[C@H]1C(=O)O	60.6% (active)	-0.18	0.98	-7.67	1.03	45.6
CC[C@]12CCCN3CCc4c(n(c5ccccc45)C(=O)C1)[C@@H]32	12.1% (inactive)	11.5	1.49	15.2	1.06	76
COC(=O)Nc1nc2ccc(Sc3ccccc3)cc2[nH]1	52.1% (active)	20.4	0.64	-1.52	0.87	6.35
